The text below walks through data of the supplement of paper PMC6555819.

In this experiment the test system is VDR:RXRa (NR concentration 270 nM, RXRa partner concentration 90 nM). Description: PBM binding z-score (relative to random genomic background probes); higher = stronger binding; sequences stand for … in GC…GCGATTGACAGCGTAGAATGAAGG
The protocol: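 Protein-binding microarray (Agilent 4x180K custom design, double-stranded 60-nt probes: 5' GC cap, 34-nt variable region, 24-nt constant primer region; full probe sequence given). Purified or IVT nuclear receptor:RXRα heterodimers (3:1 NR:RXRα, mostly 270:90 nM) or homodimers were incubated for 1 h in PBS with 2% milk and no ligand, then detected with Alexa488 antibodies. Fluorescence from o1-orientation probes (~5 replicates averaged) was converted to z-scores against 500 random hg19 background probes. Variable regions are seed direct-repeat (DR0–DR5) sites, all their single-nucleotide variants and half-site ablations.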
With AGAATGGGGTTACCAAAGATCAGGGAAACGCTTG, the PBM binding z-score is 2.66.

As for ATCGAAAGGTCGAAGGTGAGCATACCCACCCGAA, the PBM binding z-score is 2.63.

GCTGCTAGGTCAACTGATGGCCAGCTAAAGCTCG had a PBM binding z-score of 1.14.

In turn, GCTTAAGGGTCAAAGGTTATAGCATGAATAGAAT registered a PBM binding z-score of 6.45.

The sequence CGAACTAGGTCAAAGGACATTGAAAGGCGACGTA returned a PBM binding z-score of 1.88.

As for CGAACTAGGTCATTGACAGGACAATGAATAGTAA, the PBM binding z-score was 2.62.

For the sequence CGAACTAGGTCTAAGGACAGTGAAAGGCGACGTA, the PBM binding z-score is -0.556.

CAAACCAGGTCAAGAGGTCAAAGTCCGCTTCCCG showed a PBM binding z-score of 6.45.

Consider CGTCAAAGTTCAAGGTCACGTAACAGAAAGCAGC, for which the PBM binding z-score was found to be 5.84.

As for CAAACTAGGTCAAAAGGTCAAAGTCCGCTTCCCG, the PBM binding z-score amounted to 6.32.

With GCTTACGGGTCCAAGGTTATAGCATGAATAGAAT, the PBM binding z-score was 1.26.

In turn, GCTGCGAGGTCAACTGATGGTCAGCTAAAGCTCG gave a PBM binding z-score of 5.48.

TACCCTAGGTCATTGGGCCAGTATAGTACGCATC had a PBM binding z-score of 2.73.

The sequence AGTCAAAGTTCAGGACGACGTAACGTAAAGCACG returned a PBM binding z-score of 2.18.

The sequence CGTCAAAGTTCAACTGAGGTAACGTAAAGCACGC returned a PBM binding z-score of 5.16.

The sequence TCTCGGAGGACACTAAAGGTCAGAGCTCGACATC registered a PBM binding z-score of 3.2.

Regarding TATACAAGGTCAAAGGCCAGAGTACGAATGTCGA, the PBM binding z-score came to 4.83.

CTATGTGGGTTAAGGGGGTCATTCAGTTTGAAAG returned a PBM binding z-score of 7.5.

On to GCTGCTAGTTCAACTGATGGTCAGCTAAAGCTCG, for which the PBM binding z-score was 0.168.

The sequence ACTCGGAGGACAAAGGTCAGGGCTACGCCAGTGA came in with a PBM binding z-score of 3.43.
